Consider 38 compounds from PubChem BioAssay (NCI).

A short description of test [1]: NCI Yeast Anticancer Drug Screen. Data for the rad50 strain (AID 155).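 Note: 0% = growth of vehicle-only cultures of the same strain.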 The settings on record: S. cerevisiae rad50 strain growth inhibition; at 50.0 µM; stronger effect = higher value. The method, boiled down:
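Compounds were tested on a yeast strain with an engineered DNA damage repair alteration; the reported value is growth inhibition normalised to vehicle treatment.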

The nature of test [2]: NCI Yeast Anticancer Drug Screen. Data for the mec2-1 strain (AID 157). The settings on record: S. cerevisiae mec2-1 strain, at 50.0 µM, stronger effect = higher value. The method, boiled down: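 Yeast mec2-1 mutant treated with compound. Readout: growth inhibition vs vehicle controls.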
A short description of test [3]: NCI Yeast Anticancer Drug Screen. Data for the sgs1 mgt1 strain (AID 161).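 Note: 0% = growth of cultures given vehicle only.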 Particulars: S. cerevisiae sgs1 mgt1 strain, at 50.0 µM, stronger effect = higher value. The method, boiled down:
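Test agents were incubated with a DNA-repair-mutant yeast strain. Growth was then read and compared against vehicle-treated controls.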

Test [4] in a line: NCI Yeast Anticancer Drug Screen. Data for the cln2 rad14 strain (AID 165).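 Note: 0% = growth equal to vehicle treated cultures.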 Particulars: S. cerevisiae cln2 rad14 strain, at 50.0 µM, stronger effect = higher value. The method, boiled down:
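cln2 rad14 yeast strain; compound exposure; growth inhibition read vs vehicle controls.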

Test [5] in a line: NCI Yeast Anticancer Drug Screen. Data for the bub3 strain (AID 167). The settings on record: S. cerevisiae bub3 mutant strain, at 50.0 µM, stronger effect = higher value. The method, boiled down:
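Growth of a checkpoint-deficient yeast mutant is measured after compound exposure. Values represent inhibition relative to vehicle.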

The nature of test [6]: NCI Yeast Anticancer Drug Screen. Data for the mlh1 rad18 strain (AID 175). Particulars: S. cerevisiae mlh1 rad18 strain growth inhibition; at 50.0 µM; stronger effect = higher value. The method, boiled down:
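Yeast w/ defined DNA-repair lesions; compound exposure; growth vs vehicle controls → % inhibition.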

The panel holds about 79,000 compounds, 15% with a hit somewhere; the sample as a whole holds those more often. Values without a mark were called inactive. Active and inactive are the calls of the source. Cut-off read from the data, not from the text of the source: active = growth inhibition above about 70%; inactive = the rest.

`CCCCCCCCCCCCCCCCc1c(C(=O)OC)[nH]c(=S)[nH]c1=O`: the growth inhibition in test [1] was -49%; in test [2], -18.2%; in test [3], -21.9%; in test [4], -2.8%; in test [5] it was -29.1%; in test [6] it was -11.3%.
`O=C(NCCO)[C@H](O)[C@@H](O)[C@H](O)[C@H](O)CO`: the growth inhibition is 7.1% in test [1]; -2% in test [2]; -3.7% in test [3]; 16.1% in test [4]; 14.9% in test [5]; 15.2% in test [6].
In the case of `COc1cc2ccccc2oc1=O`, the growth inhibition is 21.3% in test [1]; 8.85% in test [2]; 3.8% in test [3]; 15.2% in test [4]; 5.2% in test [5]; 21.6% in test [6].
Regarding `CC(=O)NNc1nc(C)c(C(=O)NNC(=O)C(=O)Nc2cccc(C(C)=O)c2)s1`, the growth inhibition in test [1] was 7.3%; in test [2] it was 0.5%; in test [3], -23.1%; in test [4] it was 36.5%; in test [5], 0.85%; in test [6] it was -12.3%.
Turning to `CC(C)NC(=O)OCc1c(COC(=O)NC(C)C)n(C)c2c1ccc1ccccc12`, the growth inhibition was 89.8% (active) in test [1]; 84.8% (active) in test [2]; 83.8% (active) in test [3]; 84.5% (active) in test [4]; 87.5% (active) in test [5]; 85.5% (active) in test [6].
As to `CCC12C=CCN(CCc3c([nH]c4ccccc34)/C=C\1)C2` (stereo not drawn), the growth inhibition was -8.95% in test [1]; -8.75% in test [2]; -7.25% in test [3]; -1.6% in test [4]; 6.55% in test [5]; -15.8% in test [6].
Regarding `CC(C)C(C)(O)c1ccccc1` (stereo not drawn), the growth inhibition is -3.15% in test [1]; -28.8% in test [2]; 5.35% in test [3]; -10.9% in test [4]; 0.35% in test [5]; 0.9% in test [6].
As to `O=S(=O)(O)c1ccc(N=Nc2c(O)cc(O)cc2O)cc1`, the growth inhibition is -21.9% in test [1]; -6.8% in test [2]; -6.95% in test [3]; 17.2% in test [4]; 31.8% in test [5]; -18.4% in test [6].
In the case of `O=C(C#Cc1ccccc1)N1c2ccccc2CC1c1c[nH]c2ccccc12` (stereo not drawn), the growth inhibition in test [1] is -7.25%; in test [2], -6.2%; in test [3], 0.7%; in test [4], 2.55%; in test [5] it was -2.8%; in test [6], -6.85%.
As for `Cc1ccc2c(N(C)C)cc(N(C)C)nc2c1C`, the growth inhibition was -0.15% in test [1]; 4.4% in test [2]; -9.2% in test [3]; -48% in test [4]; -1.1% in test [5]; 15.5% in test [6].
In the case of `c1ccc([Si]2(c3ccccc3)[Si](c3ccccc3)(c3ccccc3)[Si](c3ccccc3)(c3ccccc3)[Si]2(c2ccccc2)c2ccccc2)cc1`, the growth inhibition was 6% in test [1]; -1.4% in test [2]; -35% in test [3]; -1.45% in test [4]; -0.45% in test [5]; 3.75% in test [6].
On to `O=CNC(Cc1cnc[nH]1)C(=O)O` (stereo not drawn), for which the growth inhibition is -14.4% in test [1]; -16.9% in test [2]; -48.1% in test [3]; -68.2% in test [4]; -25.5% in test [5]; -30.2% in test [6].
Turning to `O=C(O)CCCC1(CCCC(=O)O)OCCO1`, the growth inhibition in test [1] was 9.6%; in test [2] it was -4.45%; in test [3], -22.9%; in test [4] it was -60.5%; in test [5], -13.8%; in test [6], -2.8%.
In the case of `CCS(=O)(=O)N(CC(=O)O)Cc1ccccc1`, the growth inhibition was -4.95% in test [1]; 7.3% in test [2]; -13.4% in test [3]; 0.95% in test [4]; 6.8% in test [5]; 0.65% in test [6].
As to `C=CCC1=C2CCCCC2CCC1=O` (stereo not drawn), the growth inhibition in test [1] is -5.7%; in test [2], -27.8%; in test [3], -15.9%; in test [4], 3.3%; in test [5], -11%; in test [6] it was 4.95%.
As to `N#Cc1ccc[n+](Cc2c(Cl)cccc2Cl)c1`, the growth inhibition in test [1] was 6.6%; in test [2], 28.9%; in test [3] it was 23.2%; in test [4] it was 5.8%; in test [5], 20.6%; in test [6], 44.1%.
For `Oc1ccccc1C=Nc1ccc(Cl)cc1`, the growth inhibition is -1.35% in test [1]; 3.6% in test [2]; -5.5% in test [3]; -12.7% in test [4]; -21.6% in test [5]; 6.85% in test [6].
As for `C#CC(OC(C)=O)C1OC(n2cnc3c(Cl)nc(Cl)nc32)C(OC(C)=O)C1OC(C)=O` (stereo not drawn), the growth inhibition in test [1] is 37.5%; in test [2] it was 2.45%; in test [3] it was 21.2%; in test [4], 17.9%; in test [5] it was 10.8%; in test [6] it was 24.4%.
As for `O=C=Nc1ccc(Cl)c(Cl)c1`, the growth inhibition in test [1] was -19.9%; in test [2] it was -29.4%; in test [3] it was -43%; in test [4], -9.1%; in test [5], -13.7%; in test [6], -19.1%.
For the compound `O=C(NC(=O)c1ccccc1[N+](=O)[O-])Nc1ccc(Oc2ncc(Br)cn2)c(Cl)c1`, the growth inhibition was -1.35% in test [1]; -30.8% in test [2]; -19.4% in test [3]; 0.6% in test [4]; -9.25% in test [5]; -56.8% in test [6].
For the compound `COC(=O)C1CCC(=O)N1C(c1ccc(OC)cc1)c1ccc2c(c1)OCO2` (stereo not drawn), the growth inhibition in test [1] is -0.1%; in test [2] it was 20.9%; in test [3] it was 11.1%; in test [4], 11.7%; in test [5] it was 31.5%; in test [6] it was 34%.
As for `CCOC(=O)c1ccc(CSc2ccccc2C(=O)OCC)cc1`, the growth inhibition in test [1] is -10.3%; in test [2], -13.1%; in test [3], 9.95%; in test [4] it was -60.1%; in test [5], -17.1%; in test [6], -43.2%.
For the compound `Clc1ccc(C2SC=Cc3ccccc32)cc1` (stereo not drawn), the growth inhibition in test [1] was 53.8%; in test [2], 33.8%; in test [3], 47.6%; in test [4], 5.9%; in test [5], 49.8%; in test [6] it was 37.7%.
As to `CCCC(C)NC(=O)c1ccc(Cl)c(Cl)c1` (stereo not drawn), the growth inhibition is 0.25% in test [1]; 4.9% in test [2]; 13.1% in test [3]; 8.3% in test [4]; 9.15% in test [5]; 24.6% in test [6].
`S=c1[nH]c2ccccc2n1CCc1ccncc1`: the growth inhibition in test [1] is -6.8%; in test [2], -15.1%; in test [3] it was 22.2%; in test [4] it was -1.5%; in test [5], 1.05%; in test [6] it was 3.5%.
Turning to `COc1cc(CC(=O)c2ccc3c(c2)OCO3)cc(OC)c1OC`, the growth inhibition was -9.95% in test [1]; -5.15% in test [2]; -8.95% in test [3]; -15.5% in test [4]; 4.75% in test [5]; -25.3% in test [6].
Consider `CCOC(=O)c1ccc(OCC)cc1O`, for which the growth inhibition is 2.25% in test [1]; -8% in test [2]; 0.6% in test [3]; -17.6% in test [4]; -30.4% in test [5]; -15.8% in test [6].
Regarding `CCCCCCCCCc1cc(-c2ccc(C=O)s2)sc1-c1ccc(C=O)s1`, the growth inhibition in test [1] was 8.8%; in test [2], -4.5%; in test [3], -8.8%; in test [4] it was -3.6%; in test [5], -12.9%; in test [6], 0.4%.
Regarding `O=c1c[n+]([O-])c2ccccc2n1O`, the growth inhibition in test [1] was 10.8%; in test [2], -3.75%; in test [3], 3.75%; in test [4] it was -27.1%; in test [5] it was -5.7%; in test [6] it was 11.8%.
Regarding `Cc1nnc2n1N=C(c1ccccc1)C(c1ccccc1)S2` (stereo not drawn), the growth inhibition in test [1] is 31.8%; in test [2], 29.9%; in test [3], 33.5%; in test [4], 25.9%; in test [5], 57.4%; in test [6], 40.3%.
Regarding `O=C(CC/C(CC(=O)c1ccc(Cl)cc1)=N\O)Nc1cccc(Cl)c1`, the growth inhibition in test [1] is -31.9%; in test [2], -2.4%; in test [3], -6.45%; in test [4] it was -3.85%; in test [5], 0.7%; in test [6], -11.6%.
In the case of `CNc1cc(S(=O)(=O)O)ccc1C`, the growth inhibition in test [1] is 1.45%; in test [2], -4.45%; in test [3] it was -2.6%; in test [4], 3.9%; in test [5], 10.6%; in test [6] it was -5.05%.
For `OC(COc1cccc(C(F)(F)F)c1)CN1CCN(c2ccccc2)CC1` (stereo not drawn), the growth inhibition in test [1] is 83.7% (active); in test [2], 83% (active); in test [3], 93.5% (active); in test [4] it was 86.7% (active); in test [5], 75.4% (active); in test [6], 87.3% (active).
In the case of `Clc1cc(Cl)cc(Nc2nc3ccccc3nc2-c2cccs2)c1`, the growth inhibition was -19.3% in test [1]; -14% in test [2]; 33.2% in test [3]; 3.35% in test [4]; -29.1% in test [5]; -10.2% in test [6].
Consider `CC(O)(c1ccccc1)C1CC1c1ccccc1` (stereo not drawn), for which the growth inhibition in test [1] was 29.9%; in test [2], -3.5%; in test [3], 20.8%; in test [4] it was -17.2%; in test [5], -12.5%; in test [6], 6.3%.
With `Cc1nc(Cl)c2cnccn12`, the growth inhibition is -4.2% in test [1]; -1.85% in test [2]; 7.8% in test [3]; -37.5% in test [4]; -1.25% in test [5]; 0.2% in test [6].
As to `Cc1ccccc1OCC(O)CO` (stereo not drawn), the growth inhibition in test [1] is 4.2%; in test [2], -5.9%; in test [3], -8.7%; in test [4] it was 22.2%; in test [5], -23.4%; in test [6], -13.6%.
On to `CCCCC(O)c1ccc[n+]([O-])c1` (stereo not drawn), for which the growth inhibition in test [1] is 4.3%; in test [2] it was -21%; in test [3], 0.6%; in test [4] it was 2.95%; in test [5] it was -3.4%; in test [6], 3.95%.
